# In PubChem BioAssay AID602388 (National Center for Advancing Translational Sciences (NCATS), 2012):
# Some of the results follow. Inconclusive results are not listed. The source made the active and inactive calls. The call rests on the fitted dose curve; in most records, active means well fitted inhibition curve with a large enough effect; inconclusive means small, poorly fitted or top-dose-only effect; inactive means flat fitted curve, though single readings scatter.
# Target: Regulator of G-protein signaling 4 (Homo sapiens) (UniProt P49798)
# Assay: qHTS for Inhibitors of Regulator of G Protein Signaling(RGS) 4: Hit Validation
# Conditions: RGS4 GAP activity, Transcreener GDP fluorescence polarization
# Source text: G-protein-coupled receptors (GPCRs) are well-established targets for drug discovery and development. Members of the "regulator of G-protein signaling" (RGS)-protein superfamily have recently emerged as critical modulators of specific GPCR signaling pathways. […] Combining specific RGS domain inhibitors with existing GPCR agonists should potentiate cellular responses and could also increase the specificity of action of existing therapeutics. Small molecule modulators of RGS domain activity should also have clinical utility in inhibiting or potentiating the actions of endogenous GPCR agonists. In particular, the diversity of RGS proteins with highly localized and dynamically regulated distributions in the human brain makes this family of proteins attractive targets for pharmacotherapy of central nervous system (CNS) disorders such as Parkinson's disease, schizophrenia, and anxiety. […] This assay was used to screen the NIH Molecular Libraries Small Molecule Repository (MLSMR) in order to identify a small molecule that inhibits RGS4. NIH Chemical Genomics Center [NCGC] NIH Molecular Libraries Probe Centers Network [MLPCN] MLPCN Grant: DA030555 Assay Submitter (PI): David Siderovski, University of North Carolina Chapel Hill (School of Medicine)
# Two microliters of 500nM (2x working concentration) is dispensed into black medium-binding solid-bottom Kalypsys plates. Then with the Kalypsys pintool 23nl of control and compounds are transferred; the control compound is […] CCG-4986 (working concentration). […] An initial fluorescent polarization read (620 nm/688 nm) is performed on the Envision before the plate is incubated for 90 minutes at 30 deg C at a relative humidity of 80%. The plate is once more centrifuged at 1000 RPM for 15 seconds and another Envision fluorescent polarization (620 nm/688 nm) read is carried out.
# Chain of Regulator of G-protein signaling 4 (Homo sapiens) (P49798 whole entry, looked up): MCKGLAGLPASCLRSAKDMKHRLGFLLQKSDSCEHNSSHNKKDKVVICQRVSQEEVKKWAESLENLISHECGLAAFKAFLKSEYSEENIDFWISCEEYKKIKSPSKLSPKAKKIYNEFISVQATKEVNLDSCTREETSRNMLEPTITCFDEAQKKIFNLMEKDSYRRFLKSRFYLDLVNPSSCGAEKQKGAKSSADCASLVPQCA
row,Structure (SMILES),Potency
1,O=C(Nc1nc(-c2ccncc2)cs1)C1COc2ccccc2O1 (stereo not drawn),5.32 µM (active)
2,Cc1ccc(-c2nc3ccccn3c2Nc2c(C)cccc2C)o1,10.6 µM (active)
3,Cc1ccc(-n2nc(-c3ccco3)cc2C(=O)NCc2cccnc2)cc1,6.7 µM (active)
